Records with an inconclusive call do not appear. The source made the active and inactive calls. Unless noted, the call rests on the fitted dose curve; in most records, active means well fitted curve in the direction sought with a large enough effect in the repeat runs; inconclusive means weak or mixed curves; inactive means no such curve, though single readings can be large; an effect the other way counts as inactive or inconclusive.
Key:
[1] = qHTS assay to identify small molecule HDAC inhibitors - cell viability counter screen (AID 1259365); further: series mostly up to about 92 µM; nearly all actives have a fitted effect of over 50% in size
Outline: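 After overnight seeding at 1,500 cells per well, wild-type HCT-116 cultures took up compounds in DMSO for 2hr at 37 C. Viable cell content came from luminescence with CellTiter-Glo.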

[2] = qHTS assay to identify small molecule agonists of the sonic hedgehog signaling (Shh) pathway - cell viability counter screen (AID 1259366); further: nearly all actives have a fitted effect of over 50% in size
Outline: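 Same-well cytotoxicity read. Gli1-Luc reporter 3T3 cells; compounds 24hr, 37C/5% CO2; CellTiter-Fluor fluorescence.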

[3] = qHTS assay to identify small molecule antagonists of the sonic hedgehog signaling (Shh) pathway - cell viability counter screen (AID 1259367); further: nearly all actives have a fitted effect of over 55% in size
Outline: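 Conditioned medium drove Shh signaling in 3T3 Gli1-Luc cells exposed to compounds at 37C and 5% CO2. Viability was determined from CellTiter-Fluor fluorescence, with reagent incubated 1 hr after 23 hr of treatment.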

[4] = qHTS assay to identify small molecule agonists of the sonic hedgehog signaling (Shh) pathway (AID 1259368; calls by dose curve;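 further: NIH/3T3-derived 3T3Gli1-Luc cells carrying a stable Gli1-driven firefly luciferase reporter; series mostly up to about 92 µM; nearly all actives have a fitted effect of over 15% in size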)
Outline: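 Hedgehog pathway agonism scored by increased firefly luciferase luminescence in 3T3Gli1-Luc cells treated 24 hr at 37 C; detection used a 30 min room-temperature reagent incubation.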

[5] = qHTS assay to identify small molecule antagonists of the sonic hedgehog signaling (Shh) pathway (AID 1259369; calls by dose curve; further: nearly all actives have a fitted effect of over 45% in size)
Outline: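 NIH/3T3 stable Gli1-Luc clone, 2,000 cells/well, 4hr settle; cpd + conditioned medium 24hr; Luc reagent 30min RT; luminescence.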

[6] = qHTS assay to identify small molecule agonists of the androgen receptor (AR) signaling pathway in the presence of an antagonist - cell viability counter screen (AID 1259379);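 further: MDA-kb2 human breast cancer cells carrying an MMTV luciferase reporter; series mostly up to about 92 µM; nearly all actives have a fitted effect of over 25% in size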
Outline: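 MDA-kb2 viability measured by CellTiter-Fluor fluorescence in the same wells as the luciferase signal; nilutamide 3.0uM final; 15-point compound titration; 16 hr at 37C.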

[7] = qHTS assay to identify small molecule agonists of the estrogen receptor beta (ER-beta) signaling pathway - cell viability counter screen (AID 1259380); further: nearly all actives have a fitted effect of over 30% in size
Outline: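 Measured: luminescence from CellTiter-Glo after 30 min at room temperature, added to wells already read for the LiveBLAzer FRET reporter (2 hr substrate); ER-beta-UAS-bla HEK293T cells had 16 hr compound treatment at 37C, 5% CO2.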

[8] = target: Androgen receptor (Homo sapiens) (UniProt P10275); test: qHTS assay to identify small molecule agonists of the androgen receptor (AR) signaling pathway in the presence of an antagonist (AID 1259381; calls by dose curve; further: nearly all actives have a fitted effect of over 15% in size)
Outline: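 Luminescent ONE-Glo read, 30min at room temperature, follows 16hr compound exposure (15 concentrations) of MDA-kb2 cells at 37C, 0% CO2, with nilutamide added at 3.0uM final.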

[9] = qHTS assay to identify small molecule antagonists of the estrogen receptor beta (ER-beta) signaling pathway - cell viability counter screen (AID 1259382); further: series mostly up to about 92 µM; nearly all actives have a fitted effect of over 55% in size
Outline: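 Readout: luminescence, CellTiter-Glo, same wells as bla assay. System: ER-beta-UAS-bla GripTite HEK293T, 2% charcoal-stripped FBS. Exposure: compounds plus 1nM 17-beta-estradiol, 16 hr, 37C.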

[10] = target: Estrogen receptor (Homo sapiens) (UniProt P03372); test: qHTS assay to identify small molecule agonists of the estrogen receptor alpha (ER-alpha) signaling pathway in the presence of an antagonist (AID 1259383; calls by dose curve; further: top concentration of the series differs between compounds; nearly all actives have a fitted effect of over 15% in size)
Outline: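 Quantitative HTS confirmation: compounds titrated at 15 concentrations onto estrogen-deprived VM7Luc4E2 cells carrying a four-ERE luciferase construct, with ICI-182,780 present at 10.0nM final. Signal is luminescence after 22hr exposure.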

[11] = target: Thyrotropin receptor (Homo sapiens) (UniProt P16473); test: qHTS assay to identify small molecule antagonists of the thyroid stimulating hormone receptor (TSHR) signaling pathway (AID 1259385; calls by dose curve; further: nearly all actives have a fitted effect of over 20% in size)
Outline: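 TSHR-HEK293 cells were plated and held 18 h at 37C/5% CO2, then given compound plus Ro20-1724 and stimulated with TSH at 1.5 ng/mL final. After 30 min at room temperature, cAMP was detected with cAMP-d2/anti-cAMP-cryptate (1 h) by fluorescence.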

[12] = qHTS assay to identify small molecule agonists of the estrogen receptor alpha (ER-alpha) signaling pathway in the presence of an antagonist - cell viability counter screen (AID 1259386);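 further: series mostly up to about 92 µM; cells exposed to compounds for 22 h at 37 °C before the viability read; nearly all actives have a fitted effect of over 30% in size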
Outline: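 The test measures whether compounds kill ER-alpha reporter cells (VM7Luc4E2) under antagonist co-treatment (ICI-182,780, 10.0nM). Fluorescence from CellTiter-Fluor is read after a 22hr exposure.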

[13] = target: Progesterone receptor (Homo sapiens) (UniProt P06401); test: qHTS assay to identify small molecule agonists of the progesterone receptor (PR) signaling pathway (AID 1346784; calls by dose curve; further: nearly all actives have a fitted effect of over 30% in size)
Outline: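 Compounds were tested for PR agonism in HEK 293T cells bearing a beta-lactamase gene under UAS control. Treatment lasted 16 hr at 37C; signal came from fluorescence of a FRET substrate.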

[14] = target: Progesterone receptor (Homo sapiens) (UniProt P06401); test: qHTS assay to identify small molecule antagonists of the progesterone receptor (PR) signaling pathway (AID 1346795; active means well fitted inhibition curve with a large enough effect in the signal ratio in the repeat runs, not every such curve was filed as active; the % refers to the signal ratio)
Outline: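 In HEK293T cells bearing the PR-UAS-bla reporter, compound effects on promegestone-driven (1 nM) beta-lactamase expression are assessed after 16 hr using a fluorescent FRET substrate incubated 2 hr at room temperature.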

[15] = qHTS assay to identify small molecule agonists of the progesterone receptor (PR) signaling pathway - cell viability counter screen (AID 1346799; calls by dose curve; further: nearly all actives have a fitted effect of over 45% in size)
Outline: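 Here, 3,000 PR-UAS-bla HEK293T cells per well were treated with compounds for 16 hr after a 6 hr preincubation at 37C and 5% CO2; cell viability is the CellTiter-Glo luminescence signal.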

[16] = qHTS assay to identify small molecule antagonists of the TGF-beta/Smad signaling pathway - cell viability counter screen (AID 1346824); further: nearly all actives have a fitted effect of over 50% in size
Outline: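 SBE-bla HEK 293T cells were plated overnight at 37 C, then given compounds in DMSO plus TGF-beta1 (added as 0.25 ng/mL solution) for 5 hr. After the bla read, CellTiter-Glo was added to the same wells and luminescence read after 30 min at room temperature.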

[17] = target: Estrogen receptor beta (Homo sapiens) (UniProt Q92731); test: qHTS assay to identify small molecule agonists of the estrogen receptor beta (ER-beta) signaling pathway (AID 1259377; active means well fitted activation curve with a large enough effect in the signal ratio in the repeat runs, not every such curve was filed as active; the % refers to the signal ratio)
Outline: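 Read-out: beta-lactamase FRET fluorescence. Cell line: ER-beta-UAS-bla HEK293T in 2% charcoal-stripped FBS. Exposure: 16 hr at 37C. Substrate step: 2 h at room temperature.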

[18] = qHTS assay to identify small molecule antagonists of the progesterone receptor (PR) signaling pathway - cell viability counter screen (AID 1346798); further: series mostly up to about 92 µM; nearly all actives have a fitted effect of over 50% in size
Outline: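 Following a 4 hr attachment, PR-UAS-bla HEK293T cells in charcoal-stripped FBS medium were exposed to compounds with R5020 for 16 hr; CellTiter-Glo was added and luminescence read after 30 min at room temperature.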

[19] = qHTS assay to identify small molecule agonists or antagonists of the thyroid stimulating hormone receptor (TSHR) signaling pathway - wild type cell line counter screen (AID 1259384; calls by dose curve)
Outline: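 Wild-type HEK293 cells were plated 18 h at 37 C/5% CO2, pin-dosed with compound plus Ro20-1724 medium, held 30 min at room temperature, then given cAMP-d2 and anti-cAMP-cryptate; fluorescence was read after 1 h. Fifteen concentrations, triplicate.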

[20] = target: Estrogen receptor beta (Homo sapiens) (UniProt Q92731); test: qHTS assay to identify small molecule antagonists of the estrogen receptor beta (ER-beta) signaling pathway (AID 1259378; active means well fitted inhibition curve with a large enough effect in the signal ratio in the repeat runs, not every such curve was filed as active; the % refers to the signal ratio)
Outline: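 ER-beta-UAS-bla HEK293T (GripTite) cells in 2% charcoal-stripped FBS medium were preincubated 6 hr at 37C, dosed with compound, then stimulated with 1 nM E2 (final) for 16 hr; beta-lactamase reporter read by B/G FRET fluorescence after 2 hr substrate loading.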
On the % scale 0 is the no-effect control and ±100 the full control effect.

Sequence of Thyrotropin receptor (Homo sapiens) (P16473 whole entry, looked up): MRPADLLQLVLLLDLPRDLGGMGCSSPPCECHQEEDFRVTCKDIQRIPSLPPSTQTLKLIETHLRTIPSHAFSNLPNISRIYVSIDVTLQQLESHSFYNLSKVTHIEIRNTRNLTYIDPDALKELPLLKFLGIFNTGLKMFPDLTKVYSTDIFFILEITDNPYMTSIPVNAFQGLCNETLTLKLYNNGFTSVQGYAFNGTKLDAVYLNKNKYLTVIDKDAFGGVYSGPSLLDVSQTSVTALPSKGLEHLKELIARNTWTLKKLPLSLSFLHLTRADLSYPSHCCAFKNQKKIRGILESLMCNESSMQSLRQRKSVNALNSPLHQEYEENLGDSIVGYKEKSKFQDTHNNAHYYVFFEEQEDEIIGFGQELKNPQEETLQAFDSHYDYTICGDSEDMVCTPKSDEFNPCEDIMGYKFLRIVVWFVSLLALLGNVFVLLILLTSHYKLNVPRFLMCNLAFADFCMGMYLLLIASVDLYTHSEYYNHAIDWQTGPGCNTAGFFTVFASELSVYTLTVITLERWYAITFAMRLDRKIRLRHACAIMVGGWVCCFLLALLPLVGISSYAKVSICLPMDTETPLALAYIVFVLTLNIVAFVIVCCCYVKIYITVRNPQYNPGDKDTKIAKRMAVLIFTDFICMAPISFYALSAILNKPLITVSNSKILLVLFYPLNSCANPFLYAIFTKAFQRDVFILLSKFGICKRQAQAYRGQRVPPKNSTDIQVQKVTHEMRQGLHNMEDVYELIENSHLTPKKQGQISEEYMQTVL
Sequence of Estrogen receptor beta (Homo sapiens) (Q92731 whole entry, looked up): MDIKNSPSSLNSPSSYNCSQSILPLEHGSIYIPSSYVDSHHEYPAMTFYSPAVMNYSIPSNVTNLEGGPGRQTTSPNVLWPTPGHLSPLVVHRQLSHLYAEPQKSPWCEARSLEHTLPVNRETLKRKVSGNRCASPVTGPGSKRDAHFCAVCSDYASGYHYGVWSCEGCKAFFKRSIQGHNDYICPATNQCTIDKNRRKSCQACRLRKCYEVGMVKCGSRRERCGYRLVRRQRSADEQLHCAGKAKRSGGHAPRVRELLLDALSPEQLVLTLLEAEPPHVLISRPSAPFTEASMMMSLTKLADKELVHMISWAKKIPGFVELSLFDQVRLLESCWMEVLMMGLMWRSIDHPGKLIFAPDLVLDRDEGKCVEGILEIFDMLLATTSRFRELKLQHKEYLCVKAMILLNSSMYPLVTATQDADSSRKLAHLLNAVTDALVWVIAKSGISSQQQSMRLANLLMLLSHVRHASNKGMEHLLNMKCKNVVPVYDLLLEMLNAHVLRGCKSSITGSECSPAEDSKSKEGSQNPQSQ
Sequence of Estrogen receptor (Homo sapiens) (P03372 whole entry, looked up): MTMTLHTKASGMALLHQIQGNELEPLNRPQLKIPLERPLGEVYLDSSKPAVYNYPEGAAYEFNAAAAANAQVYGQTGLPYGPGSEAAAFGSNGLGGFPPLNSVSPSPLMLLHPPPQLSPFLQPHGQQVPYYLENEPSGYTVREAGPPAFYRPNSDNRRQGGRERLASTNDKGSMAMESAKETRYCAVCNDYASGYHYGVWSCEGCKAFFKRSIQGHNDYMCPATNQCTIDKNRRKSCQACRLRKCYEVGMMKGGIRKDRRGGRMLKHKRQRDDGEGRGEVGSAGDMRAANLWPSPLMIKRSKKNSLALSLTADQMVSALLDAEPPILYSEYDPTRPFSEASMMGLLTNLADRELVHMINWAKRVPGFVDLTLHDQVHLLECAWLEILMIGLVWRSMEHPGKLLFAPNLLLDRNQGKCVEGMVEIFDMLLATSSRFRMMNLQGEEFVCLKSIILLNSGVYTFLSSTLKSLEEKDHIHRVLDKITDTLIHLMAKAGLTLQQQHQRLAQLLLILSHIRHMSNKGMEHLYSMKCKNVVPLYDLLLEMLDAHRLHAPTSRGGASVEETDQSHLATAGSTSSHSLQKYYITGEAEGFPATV
Sequence of Progesterone receptor (Homo sapiens) (P06401 whole entry, looked up): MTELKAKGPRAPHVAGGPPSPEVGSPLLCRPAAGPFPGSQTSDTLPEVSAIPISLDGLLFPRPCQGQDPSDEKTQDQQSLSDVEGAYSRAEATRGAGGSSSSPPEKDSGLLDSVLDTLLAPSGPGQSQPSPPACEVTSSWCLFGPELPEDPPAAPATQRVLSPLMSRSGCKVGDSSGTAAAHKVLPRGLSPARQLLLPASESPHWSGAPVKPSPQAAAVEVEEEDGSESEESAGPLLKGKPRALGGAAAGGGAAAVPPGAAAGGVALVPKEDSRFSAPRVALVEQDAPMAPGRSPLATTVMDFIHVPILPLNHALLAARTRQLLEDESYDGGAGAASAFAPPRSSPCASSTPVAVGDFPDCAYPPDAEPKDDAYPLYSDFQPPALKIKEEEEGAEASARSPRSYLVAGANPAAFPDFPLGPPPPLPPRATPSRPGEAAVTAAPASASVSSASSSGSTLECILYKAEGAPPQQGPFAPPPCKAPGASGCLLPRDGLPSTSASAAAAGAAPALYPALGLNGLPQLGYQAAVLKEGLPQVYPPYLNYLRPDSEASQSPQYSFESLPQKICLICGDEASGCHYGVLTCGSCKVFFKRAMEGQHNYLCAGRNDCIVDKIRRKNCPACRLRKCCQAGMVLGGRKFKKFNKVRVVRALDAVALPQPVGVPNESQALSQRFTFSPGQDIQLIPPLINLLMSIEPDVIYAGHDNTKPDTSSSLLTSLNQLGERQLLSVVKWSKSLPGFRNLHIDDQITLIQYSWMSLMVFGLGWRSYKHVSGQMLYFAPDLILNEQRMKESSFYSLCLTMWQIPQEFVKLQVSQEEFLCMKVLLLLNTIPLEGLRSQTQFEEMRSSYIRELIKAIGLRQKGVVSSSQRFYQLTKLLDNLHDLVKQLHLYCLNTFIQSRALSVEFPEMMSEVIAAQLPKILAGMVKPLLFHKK
Sequence of Androgen receptor (Homo sapiens) (P10275 whole entry, looked up): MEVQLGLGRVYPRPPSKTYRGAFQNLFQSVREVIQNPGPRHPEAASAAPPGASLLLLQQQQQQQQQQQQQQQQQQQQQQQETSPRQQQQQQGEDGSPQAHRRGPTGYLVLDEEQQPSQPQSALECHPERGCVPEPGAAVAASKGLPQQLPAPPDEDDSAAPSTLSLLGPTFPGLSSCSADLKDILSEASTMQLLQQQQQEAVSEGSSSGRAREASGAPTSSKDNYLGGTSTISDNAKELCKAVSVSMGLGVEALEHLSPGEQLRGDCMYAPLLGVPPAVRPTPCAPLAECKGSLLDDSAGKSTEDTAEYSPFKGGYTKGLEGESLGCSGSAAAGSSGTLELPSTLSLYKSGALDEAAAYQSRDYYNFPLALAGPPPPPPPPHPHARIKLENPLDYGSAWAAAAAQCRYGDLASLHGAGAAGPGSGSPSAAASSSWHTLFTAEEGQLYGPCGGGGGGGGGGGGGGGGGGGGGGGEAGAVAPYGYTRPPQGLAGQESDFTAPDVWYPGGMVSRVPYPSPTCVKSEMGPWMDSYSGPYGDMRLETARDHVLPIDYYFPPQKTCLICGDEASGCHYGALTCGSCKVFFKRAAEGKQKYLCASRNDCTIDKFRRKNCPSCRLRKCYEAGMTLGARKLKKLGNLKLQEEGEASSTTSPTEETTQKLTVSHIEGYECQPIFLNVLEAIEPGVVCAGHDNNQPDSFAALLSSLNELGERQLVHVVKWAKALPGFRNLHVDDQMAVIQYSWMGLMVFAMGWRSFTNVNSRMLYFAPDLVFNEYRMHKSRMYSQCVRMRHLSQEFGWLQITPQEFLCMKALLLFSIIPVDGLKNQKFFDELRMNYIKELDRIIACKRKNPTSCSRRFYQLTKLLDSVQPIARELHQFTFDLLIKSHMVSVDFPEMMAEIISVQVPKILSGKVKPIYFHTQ

Nc1nc(-c2ccccc2)c(Br)c(=O)[nH]1
inactive: outcome [1] | outcome [2] | outcome [3] | outcome [4] | Potency [5] | outcome [6] | outcome [7] | outcome [8] | outcome [9] | Potency [10] | outcome [11] | outcome [12] | Potency [13] | Potency [14] | outcome [15] | outcome [16]

O=C(O)c1cc2ccccc2nc1C(=O)O
inactive: outcome [1] | outcome [2] | outcome [3] | outcome [4] | Potency [5] | Potency [17] | outcome [6] | outcome [7] | outcome [9] | Potency [10] | outcome [11] | outcome [12] | Potency [13] | Potency [14] | outcome [18] | outcome [15] | outcome [16]

CCCCSCCCC
inactive: outcome [1] | outcome [2] | outcome [3] | outcome [4] | Potency [5] | Potency [17] | outcome [6] | outcome [9] | outcome [19] | outcome [11] | Potency [13] | Potency [14] | outcome [18] | outcome [15] | outcome [16]

O=C(CCCl)NCCc1ccccc1
inactive: outcome [1] | outcome [2] | outcome [3] | outcome [4] | Potency [5] | Potency [17] | outcome [6] | outcome [7] | outcome [8] | outcome [9] | outcome [19] | outcome [11] | outcome [12] | Potency [13] | Potency [14] | outcome [18] | outcome [15] | outcome [16]

Cc1cccc(Cl)c1
inactive: outcome [1] | outcome [2] | outcome [3] | outcome [4] | Potency [5] | Potency [17] | outcome [6] | outcome [7] | outcome [9] | outcome [11] | outcome [12] | Potency [13] | Potency [14] | outcome [15] | outcome [16]

CC(C)=CCC[C@@](C)(O)[C@H]1CC=C(C)CC1
inactive: outcome [1] | outcome [2] | outcome [3] | outcome [4] | Potency [5] | Potency [20] | outcome [6] | outcome [7] | outcome [9] | outcome [19] | outcome [11] | outcome [12] | Potency [13] | Potency [14] | outcome [15] | outcome [16]

CC1=C(O)C(=O)C(C)O1 (stereo unspecified)
inactive: outcome [1] | outcome [2] | outcome [3] | outcome [4] | Potency [5] | Potency [20] | outcome [6] | outcome [7] | outcome [9] | Potency [10] | outcome [19] | outcome [11] | Potency [13] | Potency [14] | outcome [18] | outcome [15] | outcome [16]

CC1(C)CC(OC(=O)CCCCCCCCC(=O)OC2CC(C)(C)NC(C)(C)C2)CC(C)(C)N1
inactive: activity change, negative = cytotoxicity [1] -7.5% [at 19 µM] | viability change, negative = cytotoxic [2] -15.1% [at 19 µM] | viability change, negative = cytotoxic [3] -5.84% [at 19 µM] | activity change [4] 0.253% [at 18.9 µM] | activity change, negative = inhibition [5] -29.1% [at 19 µM] | activation [17] -4.04% [at 19 µM] | activity, negative = inhibition [20] -12.7% [at 19 µM] | activity change, negative = cytotoxicity [6] 0.897% [at 19 µM] | activity change, negative = cytotoxicity [9] -21.6% [at 19 µM] | activation [10] -0.324% [at 19 µM] | activity change, negative = inhibition [11] -9.89% [at 19 µM] | activity change, negative = cytotoxicity [12] -0.743% [at 19 µM] | activation [13] 0.194% [at 19 µM] | activity change, negative = inhibition [14] 5.15% [at 18.9 µM] | activity change, negative = cytotoxicity [18] -13.3% [at 18.9 µM] | activity change, negative = cytotoxicity [15] 0.742% [at 19 µM] | viability change, negative = cytotoxic [16] -1.01% [at 15.8 µM]

— PubChem BioAssay (Tox21)
